Experimental data taken from PubChem BioAssay (Tox21).
Inconclusive results are not listed. Calls of active or inactive are those of the source. Unless noted, the call rests on the fitted dose curve; in most records, active means well fitted curve in the direction sought with a large enough effect in the repeat runs; inconclusive means weak or mixed curves; inactive means no such curve, though single readings can be large; an effect the other way counts as inactive or inconclusive.

Legend:
[1] = qHTS assay to identify small molecule agonists of the vitamin D receptor (VDR) signaling pathway - cell viability counter screen (AID 743224); further: series mostly up to about 63 µM; on the % scale 0 is the no-effect control and ±100 the full control effect; nearly all actives have a fitted effect of over 50% in size
Summary of the method: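 Counter screen for cytotoxicity: VDR-bla cells at 2,000 cells/well, 16 h compound exposure, then CellTiter-Glo luminescence after the beta-lactamase measurement.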

[2] = qHTS assay to identify small molecule antagonists of the vitamin D receptor (VDR) signaling pathway - cell viability counter screen (AID 743225); further: on the % scale 0 is the no-effect control and ±100 the full control effect; nearly all actives have a fitted effect of over 50% in size
Summary of the method: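 VDR-bla HEK 293T cells, 4 h pre-incubation at 37C, then compound plus 1-alpha,25-dihydroxyvitamin D3 (3 nM final) for 16 h. After the beta-lactamase FRET read, CellTiter-Glo was added to the same wells; luminescence after 30 min at room temperature.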

[3] = qHTS assay to identify small molecule agonists of the NFkB signaling pathway (AID 1159509; active means well fitted curve in the direction sought with a large enough effect in the signal ratio in the repeat runs, not every such curve was filed as active; the % refers to the signal ratio; further: series mostly up to about 61 µM; on the % scale 0 is the no-effect control and ±100 the full control effect)
Summary of the method: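 Agonist activity was read as beta-lactamase-driven FRET change (460 and 530 nm emission, 405 nm excitation) following 1.5 hr substrate loading at room temperature. Beforehand, ME-180 NFkB-bla reporter cells were treated with compounds for 5 hr at 37 C.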

[4] = qHTS assay to identify small molecule agonists of the NFkB signaling pathway - cell viability counter screen (AID 1159515; calls by dose curve; further: series mostly up to about 61 µM; on the % scale 0 is the no-effect control and ±100 the full control effect; nearly all actives have a fitted effect of over 55% in size)
Summary of the method: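 Counter screen run alongside the NFkB-bla agonist assay: ME-180 reporter cells exposed to compounds for 5 hr, then lysed with CellTiter-Glo in the same wells. Luminescence, read after 30 min, reflects viable cells.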

[5] = qHTS assay to identify small molecule agonists of the endoplasmic reticulum stress response signaling pathway (AID 1159516; active means well fitted activation curve with a large enough effect in the signal ratio in the repeat runs, not every such curve was filed as active; the % refers to the signal ratio; further: on the % scale 0 is the no-effect control and ±100 the full control effect)
Summary of the method: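 For this screen, HeLa cells stably carrying beta-lactamase under the ER stress response element received test compounds, positive controls or DMSO for 5 hr at 37 C; B/G FRET substrate was then added and dual-wavelength emission recorded.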

[6] = qHTS assay to identify small molecule agonists of the endoplasmic reticulum stress response signaling pathway - cell viability counter screen (AID 1159517; calls by dose curve; further: series mostly up to about 61 µM; on the % scale 0 is the no-effect control and ±100 the full control effect; nearly all actives have a fitted effect of over 50% in size)
Summary of the method: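 In parallel with the ESRE reporter read, cytotoxicity was scored by CellTiter-Glo luminescence (30 min, room temperature) on HeLa ESRE-bla cells dosed for 5 hr.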

[7] = qHTS assay to identify small molecule antagonists of the retinoid-related orphan receptor gamma (ROR-gamma) signaling pathway - cell viability counter screen (AID 1159520); further: on the % scale 0 is the no-effect control and ±100 the full control effect; nearly all actives have a fitted effect of over 50% in size
Summary of the method: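 Tet-on ROR gamma CHO cells were given compounds for 2 hr, then doxycycline hyclate at 1 uM final, and incubated 16 hr at 37 C. Viability was measured as ATP content by CellTiter-Glo luminescence.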

[8] = biological target: Nuclear receptor ROR-gamma (Homo sapiens) (UniProt P51449); experiment: qHTS assay to identify small molecule antagonists of the retinoid-related orphan receptor gamma (ROR-gamma) signaling pathway (AID 1159521; further: nearly all actives have a fitted effect of over 50% in size; further: potency means the concentration at half of the fitted maximal effect)
Summary of the method: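 Tet-on RORγ CHO cells carrying a ROR response element–luciferase reporter were pretreated with compounds for 2 h, then induced with 1 uM (final) doxycycline hyclate for 16 h at 37 C. Antagonism was read as decreased ONE-Glo luminescence.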

[9] = qHTS assay to identify small molecule agonists of the AP-1 signaling pathway - cell viability counter screen (AID 1159525; calls by dose curve; further: nearly all actives have a fitted effect of over 55% in size)
Summary of the method: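 Same-well cytotoxicity counter screen of the Tox21 10K library in ME-180 cells. The readout is ATP-dependent luminescence after 5 h compound treatment. Data are normalised to DMSO and tetra n-octyl ammonium bromide controls.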

[10] = biological target: Retinoic acid receptor RXR-alpha (Homo sapiens) (UniProt P19793); experiment: qHTS assay to identify small molecule agonists of the RXR signaling pathway (AID 1159527; calls by dose curve; further: on the % scale 0 is the no-effect control and ±100 the full control effect; nearly all actives have a fitted effect of over 35% in size)
Sequence of Retinoic acid receptor RXR-alpha (Homo sapiens) (P19793 whole entry, looked up): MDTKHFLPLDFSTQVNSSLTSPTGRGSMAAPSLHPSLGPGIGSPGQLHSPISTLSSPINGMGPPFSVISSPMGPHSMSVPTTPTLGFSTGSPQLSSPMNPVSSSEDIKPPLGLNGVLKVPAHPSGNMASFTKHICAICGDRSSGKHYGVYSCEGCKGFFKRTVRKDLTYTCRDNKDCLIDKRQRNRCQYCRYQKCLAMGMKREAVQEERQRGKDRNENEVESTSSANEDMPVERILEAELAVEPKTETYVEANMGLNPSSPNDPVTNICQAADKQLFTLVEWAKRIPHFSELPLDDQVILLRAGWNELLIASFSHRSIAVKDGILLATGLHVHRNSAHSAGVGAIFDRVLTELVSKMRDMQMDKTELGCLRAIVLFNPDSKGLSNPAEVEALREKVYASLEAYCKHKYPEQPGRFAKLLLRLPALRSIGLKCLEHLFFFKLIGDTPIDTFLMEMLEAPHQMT
Summary of the method: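 GeneBLAzer RXR-alpha-UAS-bla HEK 293T cells in medium with 2% charcoal-stripped FBS, pre-incubated 5 hr at 37 C, then exposed to compounds 16 hr. Beta-lactamase reporter read by FRET substrate, 2 hr room temperature, 460/530 nm emission.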

[11] = qHTS assay to identify small molecule antagonists of the retinoid acid receptor (RAR) signaling pathway - cell viability counter screen (AID 1159551); further: on the % scale 0 is the no-effect control and ±100 the full control effect; nearly all actives have a fitted effect of over 35% in size
Summary of the method: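 Measured by luminescent ATP detection, viability reflects C3RL4 cells treated 6 h at 37 C with test chemicals in the presence of 1 uM (final) retinol.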

[12] = qHTS assay to identify small molecule antagonists of the retinoic acid receptor (RAR) signaling pathway (AID 1159552)
Summary of the method: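 RARE-luc C3RL4 cells; cpds + 1 uM (final) retinol, 6 hr, 37 C/5% CO2; luciferase reagent, 30 min RT, luminescence readout. Inhibitors of retinol-driven signal scored.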

[13] = qHTS assay to identify small molecule agonists of the retinoic acid receptor (RAR) signaling pathway (AID 1159553); further: on the % scale 0 is the no-effect control and ±100 the full control effect
Summary of the method: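 6 hr compound exposure (DMSO vehicle) of overnight-plated C3RL4 RARE-luc cells at 37 C; luminescence quantified after 30 min RT with luciferase reagent.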

[14] = qHTS assay to identify small molecule agonists of the AP-1 signaling pathway (AID 1159526; calls by dose curve; further: potency means the concentration at half of the fitted maximal effect; on activation: on the % scale 0 is the no-effect control and ±100 the full control effect)
[15] = qHTS assay to identify small molecule agonists of the RXR signaling pathway - cell viability counter screen (AID 1159529)
Summary of the method: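 RXR-alpha-UAS-bla HEK 293T cells in medium with 2% charcoal-stripped FBS were preincubated 5 hr, then exposed to compounds for 16 hr at 37 C. Viability was read as CellTiter-Glo luminescence after 30 min at room temperature.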

OCCc1ccncc1
inactive: outcome [1] | outcome [2] | outcome [3] | outcome [4] | outcome [5] | outcome [6] | Potency [7] | Potency [8] | outcome [9] | outcome [10] | outcome [11] | outcome [12] | Potency [13]

O=c1[nH][nH]c2ccccc12
active: Potency [8] 15.6 µM | Potency [14] 49.9 µM
inactive: outcome [1] | outcome [2] | outcome [3] | outcome [4] | outcome [5] | outcome [6] | Potency [7] | outcome [9] | outcome [11] | Potency [13]

CCCC(=O)OCc1ccccc1
inactive: outcome [1] | outcome [2] | outcome [3] | outcome [4] | outcome [5] | outcome [6] | Potency [7] | outcome [9] | Potency [14] | Potency [15] | outcome [11] | outcome [12] | Potency [13]

NCCOCCOCCN
inactive: outcome [1] | outcome [2] | outcome [3] | outcome [4] | outcome [5] | outcome [6] | Potency [7] | Potency [8] | outcome [9] | Potency [14] | outcome [11]

COc1ccc(CN(CCN(C)C)c2ncccn2)cc1
inactive: outcome [1] | outcome [3] | outcome [4] | outcome [5] | outcome [6] | Potency [7] | Potency [8] | outcome [9] | outcome [10] | Potency [15] | outcome [11] | outcome [12] | Potency [13]

CC(=O)Nc1ccn(C2COC(COC(=O)c3ccccc3)O2)c(=O)n1 (stereo unspecified)
inactive: outcome [1] | outcome [2] | outcome [3] | outcome [4] | outcome [5] | outcome [6] | Potency [7] | outcome [9] | Potency [14] | Potency [15] | outcome [11] | outcome [12] | Potency [13]

CCCCCCCCCCCCCCCCCCCl
inactive: activity change, negative = cytotoxicity [1] 6.04% [at 5.95 µM] | viability change, negative = cytotoxic [2] -10.5% [at 6.95 µM] | activation [3] -0.691% [at 6.95 µM] | activity, negative = cytotoxic [4] -1.14% [at 6.95 µM] | activation [5] -3.96% [at 6.95 µM] | activity change, negative = cytotoxicity [6] 2.96% [at 6.95 µM] | activity, negative = cytotoxicity [7] -1.61% [at 8.39 µM] | viability change, negative = cytotoxic [9] 1.66% [at 6.97 µM] | activation [14] -4.53% [at 6.97 µM] | activity change, negative = cytotoxicity [15] 3.39% [at 6.97 µM] | activity change, negative = cytotoxicity [11] -1.45% [at 8.39 µM] | activity, negative = inhibition [12] -19.9% [at 8.39 µM] | activation [13] -0.984% [at 8.36 µM]

Cc1cccc(C)c1NC(=O)CN1CCCC1
inactive: outcome [1] | outcome [2] | outcome [3] | outcome [4] | outcome [5] | outcome [6] | Potency [7] | Potency [8] | outcome [9] | outcome [10] | Potency [15] | outcome [11] | outcome [12] | Potency [13]

CCC(=O)O[C@]1(C(=O)COC)[C@@H](C)C[C@H]2[C@@H]3CCC4=CC(=O)C=C[C@]4(C)C3(F)[C@@H](O)C[C@@]21C (stereo partly specified)
inactive: outcome [1] | outcome [2] | outcome [3] | outcome [4] | outcome [5] | outcome [6] | Potency [7] | Potency [8] | outcome [9] | Potency [14] | outcome [11] | Potency [13]

Cc1c(Nc2ncccc2C(=O)O)cccc1C(F)(F)F
inactive: outcome [1] | outcome [2] | outcome [3] | outcome [4] | outcome [5] | outcome [6] | Potency [7] | Potency [8] | outcome [9] | Potency [14] | outcome [11] | outcome [12]
